Screening data as filed in PubChem BioAssay.
HEK293 tox – Cytotoxic Profiling in HEK 293 Cell Line of Diverse Libraries Using Quantitative High-Throughput Screening; 6.6% of 94,000 active; Potency, µM (top dose mostly 115 µM), actives largely listed as inhibitors; HEK 293 viability, ATP luminescence (CellTiter-Glo), 48-72 h; also: nearly all actives have a fitted effect of over 60% in size
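Viability of HEK 293 cells, plated at 250 cells/well, was judged by cellular ATP after compound treatment for 48 or 72 hr. Luminescence was imaged 10 min after CellTiter-Glo addition at room temperature.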
FLuc inh – Firefly luciferase inhibition profiling of diverse chemical library using quantitative high-throughput screening | Luciferin 4-monooxygenase (Photinus pyralis), P08659 | purified P. pyralis luciferase, luminescence, biochemical | Potency, µM (titrated, usually from 115 µM), most hits filed as inhibitors | 2.5% of 76,000 active | AID 1347043, 2019; also: nearly all actives have a fitted effect of over 65% in size
Target sequence (P08659 whole entry, looked up): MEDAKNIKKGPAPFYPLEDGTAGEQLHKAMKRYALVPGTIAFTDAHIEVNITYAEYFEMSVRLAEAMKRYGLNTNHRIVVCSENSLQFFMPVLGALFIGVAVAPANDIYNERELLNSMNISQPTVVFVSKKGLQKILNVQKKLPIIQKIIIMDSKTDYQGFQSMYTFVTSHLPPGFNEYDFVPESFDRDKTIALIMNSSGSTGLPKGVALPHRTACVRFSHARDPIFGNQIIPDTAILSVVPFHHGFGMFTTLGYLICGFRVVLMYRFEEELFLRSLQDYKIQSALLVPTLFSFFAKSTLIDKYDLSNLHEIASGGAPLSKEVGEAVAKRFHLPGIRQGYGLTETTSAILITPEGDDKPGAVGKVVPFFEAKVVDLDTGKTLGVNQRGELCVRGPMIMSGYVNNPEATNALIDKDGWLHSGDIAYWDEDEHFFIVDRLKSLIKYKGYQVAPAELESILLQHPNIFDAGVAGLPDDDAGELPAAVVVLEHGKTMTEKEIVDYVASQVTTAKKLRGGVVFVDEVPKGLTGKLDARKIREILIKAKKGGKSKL
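Cell-free enzyme assay, 10nM P. pyralis luciferase, luciferin and ATP each at 10uM. Inhibition profiled over a 6-point titration, read as luminescence.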
3T3 cytotox – Cytotoxic Profiling in NIH 3T3 Cell Line of Diverse Libraries Using Quantitative High-Throughput Screening; NIH 3T3 viability, CellTiter-Glo ATP luminescence, 48-72 h; Potency, µM (highest dose often 96.7 µM), usual class: inhibitors; 4.3% of 94,000 active; AID 1345082, 2018; also: nearly all actives have a fitted effect of over 55% in size
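Mouse fibroblast NIH 3T3 cells, 400 per well, received compound via pintool and were incubated for 48 or 72 hr prior to CellTiter-Glo ATP luminescence measurement.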
hNpr1 antagonist – Natriuretic polypeptide receptor (hNpr1) antagonism - Primary qHTS | Atrial natriuretic peptide receptor 1 (Homo sapiens), P16066 | HEK293 hNpr1 GloSensor cGMP, ANP-stimulated luminescence | Potency, µM (doses to about 46.3 µM), usual class: inhibitors | 1.6% of 76,000 active; calls by dose curve; also: nearly all actives have a fitted effect of over 60% in size
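HEK293 cells stably expressing human Npr1 and cGMP GloSensor pGS-40F, loaded 2 h with 2% GloSensor reagent, given compound 30 min at room temperature. Luminescence read before and 20 min after 0.1 nM hNppA.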
Each line names hits and unclear results; the compound was inactive in the other large screens. The list is not random: actives were taken first. Their share in the collection is about 11%. Unless noted, calls follow the shape of the dose curve; as a rule, active = well fitted curve in the direction sought with a large enough effect; inconclusive = small, poorly fitted or top-dose-only effect, or another doubt; inactive = no such curve, though single readings can be large; an effect the other way counts as inactive or inconclusive.

COc1ccnc(N2CC[C@H](c3nnc(-c4ccc(C)cc4)o3)C2)n1	HEK293 tox 100µM, FLuc inh inconclusive, 3T3 cytotox inconclusive
CN(C)c1cccc(C(=O)N2CCC(c3n[nH]c(=O)n3-c3ccccc3)CC2)c1	FLuc inh 32µM
CCCc1ccc([S+](=O)([O-])N2CCC3(CC2)CNC(=O)C3CO)cc1 (centres undefined)	HEK293 tox inconclusive (no result: FLuc inh, hNpr1 antagonist)
O=C1NCc2ccccc2CC12CCN(Cc1ccncc1Cl)CC2	none (no result: FLuc inh, hNpr1 antagonist)
Cc1cc(-c2nc3ccncc3[nH]2)c(C)o1	HEK293 tox inconclusive, FLuc inh 45µM, 3T3 cytotox inconclusive
COC(=O)CNC(=O)C1CCN(c2nccc(Nc3ccccc3Cl)n2)CC1	none (no result: FLuc inh, hNpr1 antagonist)
CN1CCC2(C1)CN(Cc1ccccc1)c1ccc(C(=O)NCC3CC3)cc12 (centres undefined)	HEK293 tox 112µM, 3T3 cytotox inconclusive
O=C1CC2(CCN(C(=O)C3CCN(C(=O)c4ccc(Cl)nc4)CC3)CC2)Oc2ccccc2N1	none (no result: FLuc inh, hNpr1 antagonist)
NCc1cccc(-c2cccc(C(F)(F)F)c2)c1	HEK293 tox inconclusive, 3T3 cytotox 79µM (no result: FLuc inh, hNpr1 antagonist)
O=C(CCCc1ccccc1)N1CCCCC1c1nc(-c2ccncc2)n[nH]1 (centres undefined)	HEK293 tox inconclusive (no result: FLuc inh, hNpr1 antagonist)
COC1CCN(c2ccc3nnc(-c4ccccn4)n3n2)CC1	3T3 cytotox 50.1µM
COc1cccc(C(O)c2nc(C(=O)Nc3ccc4c(c3)CC(=O)N4)c(C)o2)c1 (centres undefined)	HEK293 tox 100µM, 3T3 cytotox inconclusive
COCC(=O)N1CCCC1C(=O)N1CCC(N2Cc3cccn3C2=O)CC1 (centres undefined)	none (no result: FLuc inh, hNpr1 antagonist)
FC(F)(F)c1ccc(N2C3CCC2CN(Cc2ccc(Cl)cc2)C3)cc1	none
O=C(NCC1CC1)c1ccc2c(c1)C1(CCN(CC3CC3)C1)CN2Cc1ccccc1 (centres undefined)	HEK293 tox inconclusive, 3T3 cytotox 79.4µM
Oc1cccc(CN(Cc2ccsc2)Cc2ccco2)c1	HEK293 tox 35µM, 3T3 cytotox 32µM
CC(=O)N1CCN(c2nccc(Nc3ccccc3Cl)n2)CC1	none (no result: FLuc inh, hNpr1 antagonist)
CCOc1ccccc1NC(=O)c1cc2c(N3CCSCC3)nc(C)cn2n1	HEK293 tox 35µM, 3T3 cytotox inconclusive
COCc1ccc(C(=O)NCc2cc(C)cc3c(C)c(C)[nH]c23)o1	HEK293 tox inconclusive, 3T3 cytotox inconclusive
COc1ccccc1N1CCN(C(=O)c2ccc3c(c2)C(O)CCCCCN3C)CC1 (centres undefined)	HEK293 tox 44.7µM, 3T3 cytotox inconclusive
O=C(NCCc1ccccc1)c1ccc2nnc(CC3CC3)n2c1	3T3 cytotox inconclusive (no result: FLuc inh, hNpr1 antagonist)
Cc1noc(-c2nnn3c2COC(c2ccc(F)cc2)C3)n1 (centres undefined)	none
COc1ccc(CN2CCc3nc(C(=O)Nc4ccc(Cl)cc4)oc3CC2)cn1	HEK293 tox inconclusive, FLuc inh inconclusive, 3T3 cytotox inconclusive, hNpr1 antagonist 3.98µM
CC1CCCN1C(=O)c1cc(-c2ccccc2C(F)(F)F)nc2c1cnn2C (centres undefined)	none (no result: FLuc inh, hNpr1 antagonist)
CN1CC(=O)N(C2CCCNCC2)Cc2c(NCCCN3CCCCC3)ncnc21 (centres undefined)	none (no result: FLuc inh, hNpr1 antagonist)
Cc1cc(C)cc(-c2ccc(CN3CCCC(NC(=O)Nc4ccc(Cl)cc4)C3)cc2)c1 (centres undefined)	none (no result: FLuc inh, hNpr1 antagonist)
CCc1cnc(-c2ccccc2)[nH]1	none (no result: FLuc inh, hNpr1 antagonist)
O=S(=O)(c1cc(F)cc(F)c1)N1CCCC(Cn2c(C3CC3)nc3cccnc32)C1 (centres undefined)	HEK293 tox inconclusive, 3T3 cytotox 40µM
CCOC(=O)[C@@H]1CN(C(=O)NC2CCCC2)[C@H]2c3ccc(OC)cc3O[C@@H]12	HEK293 tox 50µM, 3T3 cytotox inconclusive (no result: FLuc inh, hNpr1 antagonist)
